This is a sample that favours compounds with a hit; in the whole collection about 1.3% have one here.
AmpC detergent = AmpC beta-lactamase inhibition with detergent present | P00811 | AmpC hydrolysis of nitrocefin, absorbance 480 nm, 0.01% Triton | actives 0.041% (n = 370,000) | Potency, µM (doses to about 114 µM), without a hit: at the highest dose activity change, negative = inhibition, most hits filed as inhibitors;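 note: 0% = no-compound wells and -100% = no-enzyme wells; nearly all actives have a fitted effect of over 25% in size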
Target sequence (P00811 whole entry, looked up): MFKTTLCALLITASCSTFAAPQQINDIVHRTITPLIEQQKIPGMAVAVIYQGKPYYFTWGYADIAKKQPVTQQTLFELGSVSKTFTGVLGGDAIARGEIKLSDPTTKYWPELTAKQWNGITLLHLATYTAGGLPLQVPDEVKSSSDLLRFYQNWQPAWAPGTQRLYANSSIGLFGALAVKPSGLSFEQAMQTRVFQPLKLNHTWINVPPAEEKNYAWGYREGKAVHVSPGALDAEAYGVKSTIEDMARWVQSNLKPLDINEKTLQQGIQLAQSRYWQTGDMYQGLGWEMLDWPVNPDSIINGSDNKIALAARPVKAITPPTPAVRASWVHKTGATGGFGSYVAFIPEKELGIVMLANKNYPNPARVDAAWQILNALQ
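AmpC (5.3 nM in the dispensed reagent) in 20 mM phosphate pH 7.0 with 0.01% (detergent screen) or 0.0001% Triton X-100 was preincubated with compounds for 15 min at room temperature. Nitrocefin was then added from an 800 uM solution, and hydrolysis was followed at 480 nm.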
SARS PLP yeast = inhibitors of SARS-CoV papain-like protease in yeast | S. cerevisiae expressing SARS-CoV PLpro, growth rescue | Potency, µM (highest dose often 32.9 µM), inactives show at the highest dose activity, positive = growth rescue, most hits filed as activators | actives 0.19% (n = 330,000) | AID 485353; calls by dose curve; note: 0% is about no effect; nearly all actives have a fitted effect of over 55% in size
VACV mCherry inh = vaccinia inhibition (mCherry reporter); Vaccinia virus mCherry reporter infection, fluorescence; Potency, µM (titrated, usually from 36.5 µM), without a hit: at the highest dose activity change, negative = inhibition, most hits filed as inhibitors; actives 0.63% (n = 310,000); calls by dose curve; tested in A549 cells; note: % is set by controls: 0 for no effect and ±100 for the full control effect; nearly all actives have a fitted effect of over 35% in size
AmpC inh no detg = blocks E. coli AmpC beta-lactamase in detergent-free assay. AID 485341. actives 0.52% (n = 330,000). P00811. AmpC nitrocefin hydrolysis, absorbance 480 nm, 0.0001% Triton. Potency, µM (top dose mostly 57.1 µM), without a hit: at the highest dose activity change, negative = inhibition, most hits filed as inhibitors;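 note: plate controls were no compound for no effect and no enzyme for full effect; nearly all actives have a fitted effect of over 20% in size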
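AmpC (5.3 nM in the dispensed reagent) in 20 mM phosphate pH 7.0 with 0.01% (detergent screen) or 0.0001% Triton X-100 was preincubated with compounds for 15 min at room temperature. Nitrocefin was then added from an 800 uM solution, and hydrolysis was followed at 480 nm.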
Vaccinia Venus = vaccinia inhibition (Venus reporter). actives 0.46% (n = 330,000). Vaccinia virus Venus reporter expression, fluorescence. Potency, µM (top dose mostly 36.5 µM), without a hit: at the top dose activity change, negative = inhibition, usual class: inhibitors; calls by dose curve; tested in A549 cells; note: % is set by controls: 0 for no effect and ±100 for the full control effect; nearly all actives have a fitted effect of over 30% in size
Starred values were filed as active, the others as inactive; i = inactive; ? = inconclusive; . = not tested or not shown; ! = repeats disagree; [ ] = remark or other dose. Unless noted, calls come from the whole dose curve; as a rule, active = well fitted curve in the direction sought with a large enough effect; inconclusive = small, poorly fitted or top-dose-only effect, or another doubt; inactive = no such curve, though single readings can be large; an effect the other way counts as inactive or inconclusive. Potency is the fitted concentration of half-maximal effect.

SMILES	AmpC detergent	SARS PLP yeast	VACV mCherry inh	AmpC inh no detg	Vaccinia Venus
O=C(NNC(=O)c1cccnc1SCc1cccc([N+](=O)[O-])c1)c1ccccn1	-3.5%	-2.0%	3.98µM*	-16.7%	?
N#CC(c1ccc(Cl)cc1)c1ccc2c(C(F)(F)F)cc(C(F)(F)F)nc2n1 (configuration not stated)	-16.1%	-42.5%	.	-17.4%	14.1µM*
COc1cc(=O)n2c(c1C(=O)NCc1ccco1)CCN(Cc1ccc(F)cc1Cl)CC2	.	.	-5.8%	.	-7.7%
CCN(CC)C(=O)CSc1nc2ccccc2c(=O)n1-c1cccc(OC)c1	?	-2.3%	.	42.0%	.
O=C(N/N=C\c1cc(Cl)ccc1O)c1ccc(S(=O)(=O)N2CCCCC2)cc1	?	?	12.6µM*	-32.3%	?
O=C(CSc1n[nH]c(-c2ccccn2)n1)Nc1cccc(Cl)c1	0.8%	-0.3%	?	-54.5%	-23.5%
COc1ccccc1CNC(=O)CCC1N=C2c3ccccc3N=C(SCC(=O)NCCc3ccc(OC)c(OC)c3)N2C1=O (configuration not stated)	3.6%	.	i	.	-10.4%
Cc1cc(C)cc(NC(=O)COC(=O)c2n[nH]c3ccccc23)c1	-3.5%	0.0%	-8.7%	15.8µM*	-22.1%
COCC1CCCN(Cc2ccc3c(c2)CN(C(=O)c2cccnc2OC)CCO3)C1 (configuration not stated)	.	.	-9.9%	.	?
CCN1C(=O)c2ccccc2S(=O)(=O)c2ccc(C(=O)NC(C)C)cc21	0.8%	-1.5%	-5.2%	-13.7%	-6.7%
Cc1cc2nc(-c3ccco3)cc(C(F)(F)F)n2n1	15.3%	-5.5%	i	10µM*	-5.8%
N#Cc1nc(-c2ccc(F)cc2)oc1NCCN1CCOCC1	?	0.4%	?	0.631µM*	-11.0%
CCOc1ccc(-c2c(C(=O)N/N=C/c3ccc(O)cc3)nnn2-c2nonc2N)cc1	-7.0%	0.2%	i	-37.8%	0.1%
C#CCOCCOCCOCCNc1nc(N2CCN(C(=O)CCCCCCCCCCNC(=O)[C@H]([C@@H](C)CC)n3cc(CCCCCN)nn3)CC2)nc(N2CCN(C(=O)CCCCCCCCCCNC(=O)[C@@H]([C@H](C)CC)n3cc(CCCCCN)nn3)CC2)n1	12.3%	2.1%	.	359.4%	.
CCN(CCNC(=O)C1CCN(Cc2nc(-c3cccc(Cl)c3)oc2C)CC1)c1ccccc1	-6.5%	-1.9%	14.1µM*	172.4%	11.2µM*
O=c1cc(-c2ccc(O)cc2)oc2c(-c3c(O)cc(O)c4c(=O)cc(-c5ccc(O)cc5)oc34)c(O)cc(O)c12	.	6.3%	2.9%	-41.1%	-4.7%
CC1Cc2ccccc2N1C(=O)CSc1nnc(-c2ccccc2Cl)o1 (configuration not stated)	26.1%	.	3.9%	.	-5.9%
CCOC(=O)N1CCN(Cc2nc3cc(NC(=O)c4cccc(C)c4)ccc3n2C(C)C)CC1	14.8%	.	?	.	?
COCC(=O)Nc1cc(C(=O)N2CCc3sccc3C2)c2c(c1)nc(-c1ccncc1)n2C	.	.	-14.5%	.	-11.4%
CN(Cc1ccc(Cl)c(Cl)c1)C(C(=O)NCc1ccccc1)c1ccc(C(F)(F)F)cc1 (configuration not stated)	.	.	11.2µM*	.	?
O=C(COC(=O)/C=C/c1cccc(C(F)(F)F)c1)NCc1ccccc1	-13.7%	?	-13.7%	7.94µM*	-3.7%
CC(C)CC(N)c1csc(Nc2ncccn2)n1 (configuration not stated)	.	.	7.94µM*	.	?
NS(=O)(=O)c1ccc(NC(=O)CN(C(=O)C(F)(F)F)C2CCCC2)cc1	.	.	-14.2%	.	-7.9%
CCCCN(CCCC)CCn1cnc2c([nH]c3ccc(OC)cc32)c1=O	?	-8.2%	-1.4%	20µM*	7.6%
OCCCNc1cc(-c2ccnc(Nc3cccc(Cl)c3)n2)ccn1	9.1%	-6.9%	?	35.1%	1µM*
SMILES	AmpC detergent	SARS PLP yeast	VACV mCherry inh	AmpC inh no detg	Vaccinia Venus
COc1ccc(CCNc2ccc(C(CC(N)=O)NC(=O)Cc3cccc4ccccc34)cc2[N+](=O)[O-])cc1 (configuration not stated)	-0.7%	-1.5%	?	-6.9%	12.6µM*
Cc1nc(N/N=C/c2ccc(O)cc2)c2cnn(-c3ccccc3)c2n1	-10.4%	0.4%	.	15.8µM*	.
C=CC[C@H](CC(=O)N(CCO)Cc1ccccc1)C(=O)N[C@@H](COC(=O)[C@@H](CC=C)CC(=O)OC(C)(C)C)Cc1c[nH]c2ccccc12	.	4.1%	?	166.3%	11.2µM*
O=C(O)CSc1cc(NS(=O)(=O)c2cccc([N+](=O)[O-])c2)c2ccccc2c1O	0.4%	-6.4%	10µM*	-30.1%	?
O=C1NC(=S)NC(=O)C1=Cc1cccc2cc3ccccc3cc12	2.5%	-5.7%	?	-42.8%	11.2µM*
Cc1cc(SCC(=O)N/N=C/c2ccccc2C(=O)O)c(C)cc1Br	-14.0%	-1.0%	i	-25.5%	-6.9%
CCC1(C2CCN(C(=O)c3ccccc3C(C)=O)CC2)NC(=O)N(CCc2scnc2C)C1=O (configuration not stated)	.	.	-15.3%	.	-15.8%
C[n+]1ccc(/C=C/c2cc[n+](C)c3ccccc23)c2ccccc21	.	.	?	.	10µM*
O=C(NCCc1nnc2n1CCN(Cc1c(F)cccc1F)CC2)c1ccc(F)cc1	.	.	-15.7%	.	-15.5%
O=C(CSc1nc2ccccc2n1-c1ccccc1)Nc1ncc(Cl)cc1Cl	3.8%	-10.7%	6.31µM*	-5.0%	20.2%
C#CCOCCOCCOCCNc1nc(N2CCN(C(=O)CCCCCCCCCCNC(=O)[C@H]([C@@H](C)CC)n3cc(CCCCN=C(N)N)nn3)CC2)nc(N2CCN(C(=O)CCCCCCCCCCNC(=O)[C@H](CCCCN)n3cc(C)nn3)CC2)n1	8.5%	3.1%	?	315.3%	7.08µM*
Cc1c(O)c(=O)ccn1Cc1ccccc1	?	10µM*	?	-37.1%	?
CCOC(=O)CN1CC23C=CC(O2)C(C(=O)Nc2ccc4c(c2)OCO4)C3C1=O (configuration not stated)	?	1.6%	i	-28.8%	-8.4%
COC(=O)c1cn([C@@H]2C[C@@H](C(=O)Nc3cccc(SC)c3)N(C3CCCCCC3)C2)nn1	.	.	-3.7%	.	-3.9%
Cc1ccc(/C=C/C(=O)c2ccc(O)cc2)cc1	4.5%	-5.2%	11.2µM*	-37.1%	-26.3%
CN1CCc2c(c3ccccc3n2Cc2ccccc2)C1	-1.9%	-6.9%	28.2µM*!	18.1%	12.6µM*!
COc1cc(C(=O)Oc2ccccc2/C=N/NC(=O)c2ccc(Cl)cc2)cc(OC)c1OC	-5.2%	4.1%	?	0.4%	?
COc1ccccc1C1CN(Cc2ccc(Sc3nncn3C)o2)Cc2ccccc2O1 (configuration not stated)	.	.	-13.0%	.	-7.4%
C#CCOCCOCCOCCNc1nc(N2CCN(C(=O)CCCCCCCCCCNC(=O)Cn3cc(CCCCCN)nn3)CC2)nc(N2CCN(C(=O)CCCCCCCCCCNC(=O)[C@H]([C@@H](C)CC)n3cc(CCCCN=C(N)N)nn3)CC2)n1	-1.1%	-7.4%	?	199.7%	5.62µM*
